In the library only some 2.8% were active in any assay of this set; here they are far more common.
ERa coact pot = enhances coactivator binding to human estrogen receptor alpha; P03372; TR-FRET ERalpha-LBD/SRC-Cy5 coactivator binding, 2 h; 100 = basal binding, no effect; coactivator binding (% of control), % at 25.6 µM; 86,000 tested, 1.3% active; in the data active = activity above about 200%;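 note: binding measured in presence of low estradiol as agonist stimulus; 0% = peptide alone without receptor and 100% = receptor with peptide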
Target sequence (P03372 whole entry, looked up, the tested form may be a part): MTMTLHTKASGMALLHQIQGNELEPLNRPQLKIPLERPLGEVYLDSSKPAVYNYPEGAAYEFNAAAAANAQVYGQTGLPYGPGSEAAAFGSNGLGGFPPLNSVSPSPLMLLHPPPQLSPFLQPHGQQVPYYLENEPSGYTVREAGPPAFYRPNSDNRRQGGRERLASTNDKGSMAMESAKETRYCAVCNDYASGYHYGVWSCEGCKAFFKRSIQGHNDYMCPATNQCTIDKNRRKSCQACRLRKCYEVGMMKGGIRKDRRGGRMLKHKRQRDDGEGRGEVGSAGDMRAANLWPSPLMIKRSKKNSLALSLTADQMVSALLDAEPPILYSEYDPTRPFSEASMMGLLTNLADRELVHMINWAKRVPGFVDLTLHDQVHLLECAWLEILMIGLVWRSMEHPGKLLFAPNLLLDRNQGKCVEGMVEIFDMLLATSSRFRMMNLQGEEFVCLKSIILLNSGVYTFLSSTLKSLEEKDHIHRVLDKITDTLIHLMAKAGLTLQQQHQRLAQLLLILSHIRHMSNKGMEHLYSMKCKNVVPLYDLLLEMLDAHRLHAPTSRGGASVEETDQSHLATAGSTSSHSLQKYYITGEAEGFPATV
ERb SRC1 inh = ER-beta (human) coactivator binding inhibition; 86,000 tested, 1.3% active; Q92731; inhibition, % at 25.6 µM; TR-FRET ER-beta LBD / SRC1-Cy5 peptide binding; receptor agonist-loaded with 1 µM estradiol;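 active = compounds whose percent inhibition of the receptor-coactivator binding signal exceeds about 50% in the single-dose screen, limit read from the data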;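 note: 0% = receptor plus peptide wells without compound and 100% = peptide-only wells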
Smad3 FoxH1 inh = blocks human Smad3 binding to FoxH1 peptide | inhibition, % at 25 µM | 88,000 tested, 0.29% active | AID 630 | P84022 | TR-FRET Smad3/Dy647-FoxH1 peptide binding, europium anti-His;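 active = compounds that reduce the energy-transfer binding signal between the protein and its labelled peptide by more than half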;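 note: 0% = Smad3 plus labelled peptide maximal FRET and 100% = peptide-only background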
ERa coact inh = ER-alpha (human) coactivator binding inhibition. P03372. TR-FRET ER-alpha LBD / SRC-1 peptide, estradiol-bound. inhibition, % at 25.6 µM. 86,000 tested, 1.7% active. AID 629; in the data active = inhibition above about 50%;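 note: 0% = receptor plus peptide control and 100% = peptide only without receptor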
MRP resist rev = compounds reversing MRP-mediated drug resistance; 85,000 tested, 0.04% active; differential viability (reversal), % at 10 µM; H69AR cells + 2 uM doxorubicin, CellTiter-Glo, 72 h; AID 602;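 active = viability drop by adding the cancer drug above about 55%, with treated viability meeting a 40% cutoff, limit read from the data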;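 note: viability without doxorubicin minus viability with 2 µM doxorubicin for each compound; larger differential means the compound sensitizes cells more to doxorubicin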
MRP-1 activ = activators of MRP-1 | H69AR cells + doxorubicin, viability rescue, CellTiter-Glo | viability increase, % at 10 µM | 140,000 tested, 0.61% active | AID 799;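 active = viability gain under doxorubicin at or above a set limit, the compound median plus 3 SD, cut at about 4.7% in these data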;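 note: MRP-1 overexpressing cells given doxorubicin 25 µM after compound pretreatment; 18-22 h compound pretreatment then 72 h with doxorubicin before readout; 0% = doxorubicin-only wells and 100% = vehicle-treated cells without doxorubicin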
The depositor's hits bear a star; [ ] = dose if it differs, or a comment.

Screening O=C(NNC1=C(C(=O)C(F)(F)F)CCC1)c1cccc(Cl)c1 returned ERa coact pot 92, ERb SRC1 inh -5, Smad3 FoxH1 inh 3, ERa coact inh -3, MRP resist rev -23 and MRP-1 activ 6.5*.
N=c1c(C(=O)NCc2ccccc2)cc2c(=O)n3ccccc3nc2n1Cc1ccco1 was read as ERa coact pot 68, ERb SRC1 inh 47, Smad3 FoxH1 inh 11, ERa coact inh 71*[fluorescence artefact?], MRP resist rev -20 and MRP-1 activ -4.
For Cn1nnc(NC(=S)NC(=O)c2cccs2)n1 the results were MRP-1 activ -1.
`O=CN[C@@H](Cc1cnc[nH]1)C(=O)O` gave Smad3 FoxH1 inh 0.
For Cn1c(=O)c2c(nc(Oc3ccc4c(c3)OCO4)n2Cc2ccc(F)cc2)n(C)c1=O the results were MRP-1 activ -1.
Screening O=C(Cn1cnc2scc(-c3ccc(F)cc3)c2c1=O)N1CCOCC1 returned ERa coact pot 103, ERb SRC1 inh 6, Smad3 FoxH1 inh -3, ERa coact inh 15, MRP resist rev 6 and MRP-1 activ -1.
For COc1ccc(C)c2sc(NC(=O)C3=COCCO3)nc12 the results were ERa coact pot 104, ERb SRC1 inh -4, Smad3 FoxH1 inh -3, ERa coact inh 93*[fluorescence artefact?], MRP resist rev 2 and MRP-1 activ 4.
CC(=O)N(C(C)=O)c1ccc2nc(C)[nH]c(=O)c2c1 was read as ERa coact pot 577*[fluorescence artefact?], ERb SRC1 inh -1, Smad3 FoxH1 inh -2, ERa coact inh 6, MRP resist rev -12 and MRP-1 activ -2.
CN(/N=C/c1ccccc1O)c1ccc2ccccc2n1 was read as Smad3 FoxH1 inh 9.
Screening N#CC(CC(=O)O)=C(c1ccccc1)c1ccccc1 returned Smad3 FoxH1 inh -4.
O=C(Cc1cn2ccsc2n1)OCc1ccccc1 was read as ERa coact pot 119, ERb SRC1 inh 0, Smad3 FoxH1 inh 3, ERa coact inh 4, MRP resist rev 5 and MRP-1 activ 0.
CC1=C(C(=O)OCc2ccccc2)C(c2ccc(Cl)cc2Cl)NC(=O)N1CCCC(=O)O (stereo not given) was read as MRP-1 activ -3.
Screening c1ccc(-c2nc(N3CCCCCC3)nc(-n3ccnc3)n2)cc1 returned ERa coact pot 73, ERb SRC1 inh -1, Smad3 FoxH1 inh -5, ERa coact inh -1, MRP resist rev -1 and MRP-1 activ -6.
Screening CCc1c(C)nc(Nc2nc(C)c3cc(OC)ccc3n2)[nH]c1=O returned ERa coact pot 112, ERb SRC1 inh -7, Smad3 FoxH1 inh -7, ERa coact inh -1, MRP resist rev -33 and MRP-1 activ -2.
COc1ccc(OCC(=O)Nc2ccc(NC(=O)c3ccco3)cc2)cc1 was read as ERa coact pot 127, ERb SRC1 inh 3, Smad3 FoxH1 inh -8, ERa coact inh -4, MRP resist rev 8 and MRP-1 activ 1.
For CCSc1nnc(NC(=O)C(Cc2ccccc2)n2cccc2)s1 (stereo not given) the results were ERa coact pot 249*[fluorescence artefact?], ERb SRC1 inh -8, Smad3 FoxH1 inh -28, ERa coact inh -7, MRP resist rev -1 and MRP-1 activ -1.
For Cc1ccc(NS(=O)(=O)c2ccc3c(c2)oc(=O)n3C)cc1F the results were ERa coact pot 221*, ERb SRC1 inh -6, Smad3 FoxH1 inh 11, ERa coact inh -8, MRP resist rev 9 and MRP-1 activ 2.
c1ccc(NCC2OCc3ccccc3CO2)cc1 was read as MRP-1 activ 0.
`CCOC(=O)C(C)Oc1cccc2c(=O)n(CC(=O)Nc3ccc4c(c3)OCCO4)ccc12` (stereo not given) gave ERa coact pot 324*, ERb SRC1 inh 28, Smad3 FoxH1 inh -20, ERa coact inh 24, MRP resist rev -2 and MRP-1 activ -1.
For O=C(NCc1ccc(Cl)cc1)C(=O)NCC1OCCN1C(=O)c1cccs1 (stereo not given) the results were MRP-1 activ 6.4*.
`CCOC(=O)c1nnc(-c2ccccc2)nc1NC` gave MRP-1 activ -2.
